Hits are enriched below; roughly 3.1% of the tested compounds scored in any of these assays.
BRCA1 expr act – qHTS Assay to Identify Small Molecule Activators of BRCA1 Expression; 380,000 compounds, 1.1% hits; MCF7-BRCA1-FFLuc reporter, luminescence, 48 h; response scale: scaled: vehicle 0%, 10 µM genistein 100%; Potency, µM (titrated, usually from 46.1 µM), inactives show at the top dose activation, actives largely listed as activators; further: potency means the concentration at half of the fitted maximal effect; nearly all actives have a fitted effect of over 80% in size
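MCF7 cells carrying a BRCA1-firefly luciferase reporter (2000 cells/well, phenol-red free MEM) were attached for 2 h at 37 °C, then given compounds for 48 h. Luminescence was read 15 min after luciferase reagent; activity normalized to genistein (10 microM) and DMSO.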
Nrf2 activator – qHTS of Nrf2 Activators | AREc32 ARE-luciferase reporter (MCF7-derived line), luminescence, 24 h | Potency, µM (top dose mostly 46.1 µM), for inactives: top-dose activation, most hits filed as activators | 410,000 compounds, 0.31% hits; further: potency means the concentration at half of the fitted maximal effect; % of control where 0% means no effect; nearly all actives have a fitted effect of over 65% in size
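AREc32 cells carrying an ARE-driven firefly luciferase, 1000 cells/well in OPTI-MEM with 5% FBS, dosed after overnight attachment and incubated 24 hr at 37 deg C. Steady-Glo luminescence read after 30 min at RT.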
ELG1 repair inh – qHTS screen for small molecules that inhibit ELG1-dependent DNA repair in human embryonic kidney (HEK293T) cells expressing luciferase-tagged ELG1. HEK293T ELG1-luciferase reporter, luminescence, 16 h; DNA damage induced by 5-fluorouridine. Potency, µM (series often up to 46.1 µM), without a hit: top-dose activity change, negative = inhibition, most hits filed as inhibitors. 330,000 compounds, 2.3% hits; further: potency means the concentration at half of the fitted maximal effect; on the % scale 0 is the no-effect control and ±100 the full control effect; nearly all actives have a fitted effect of over 55% in size
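Step one: seed 2,000 cells per well. Step two: pin-transfer compound or DMSO alongside 5-fluorouridine. Step three: incubate 16 hr, 37 °C, 5% CO2. Step four: add ONE-Glo, wait 30 min, read luminescence.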
IL2 activator – qHTS of IL-2 Activators | IL-2 activation reporter assay, cell-based qHTS; stimulated with anti-CD3/CD4/CD28 beads; in transgenic mouse T cells | activation, % (series mostly up to about 46 µM) | 360,000 compounds, 0.065% hits; in the data active means activation above about 50%; inconclusive means mostly about 30% to 49%; further: 0% is about no effect
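Readout is EGFP and DsRed signal by fluorescent plate cytometry after 18 h at 37 degrees C. Transgenic mouse T cells (750/well) received compound for 60 min before bead stimulation (anti-CD3, anti-CD4, anti-CD28); memory T cells served as non-tolerant control.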
Numbers without * were called inactive; ? = inconclusive; . = no result given; ! = a repeat was not active; [ ] = another dose, or the depositor's remark. Unless noted, the call rests on the fitted dose curve; in most records, active means well fitted curve in the direction sought with a large enough effect; inconclusive means small, poorly fitted or top-dose-only effect, or another doubt; inactive means no such curve, though single readings can be large; an effect the other way counts as inactive or inconclusive.

SMILES | BRCA1 expr act | Nrf2 activator | ELG1 repair inh | IL2 activator
Cc1ccc(NC(=O)Nc2c(C)n(C)n(-c3ccccc3)c2=O)c(Cl)c1 | . | -1% | . | .
NC(=O)C1(N2CCCCC2)CCN(C(=O)Nc2ccc(F)cc2)CC1 | . | -2% | . | .
CCN(CC(=O)Nc1c(C(=O)OC)[nH]c2ccc(Cl)cc12)c1ccc2c(c1)OCO2 | -60% | 6% | 23µM* | -1
O=C(NCCc1ccc(Cl)cc1)c1nnc(Cc2ccc(Cl)cc2Cl)o1 | . | 1% | . | .
Cc1cccc(N2CCN(C(=O)c3cn(C)c(=O)c4c3c3ccccc3n4C)CC2)c1C | -64% | 0% | 23µM* | -2
Cc1cccc(NC(=O)CCCN2C(=O)C3CC=CCC3C2=O)c1 (centres undefined) | 5% | 0% | 0% | -1
O=C1CC(/C=C/c2ccncc2)=Nc2ccccc2N1 | -1% | 14% | 18µM* | 2
CN(C)Cc1csc(Nc2ccc(C(=O)c3ccccc3)cc2)n1 | 0% | 6% | . | 0
COc1ccc2c(C=Nc3c(C)n(C)n(-c4ccccc4)c3=O)c(O)n(Cc3ccco3)c(=O)c2c1 | -31% | 0% | ? | 65*!
CCC1CCCCN1S(=O)(=O)c1ccc(NC(=O)c2snnc2C)cc1 (centres undefined) | -23% | 0% | ? | 3
CCN(CC(=O)Nc1cc(S(=O)(=O)N2CCCCC2)ccc1Cl)Cc1ccccc1 | -65% | 0% | -5% | -6
CN(CC(=O)Nc1cccc(F)c1)C(=O)CCCNC(=O)c1ccc(Cl)cc1 | 11µM* | 2% | ? | -4
COC(=O)Cc1ccc2sc(-c3ccccc3)nc2c1 | 7.1µM* | ? | ? | 0
c1ccc(CSc2ncnc3sccc23)cc1 | -1% | 11µM* | ? | 0
OCCN=c1cc(-c2ccccc2)oc2ccc(Cl)cc12 | 56% | ? | ? | 0
O=C(COc1ccccc1F)Nc1ccccc1OCc1cc(=O)n2ccccc2n1 | . | 5% | . | .
COc1ccc(-n2c(SCC(=O)Nc3nnc(C)s3)nc3c([nH]c4ccccc43)c2=O)cc1 | . | 4% | . | .
CC(C)CNC(=O)COC(=O)c1c2c(nc3ccccc13)/C(=C/c1cccs1)CC2 | -7% | 6% | ? | 0
O=C(Nc1ccc(-c2nc3ccccc3[nH]2)cc1)c1ccco1 | ? | 1% | ? | 0
c1cncc(CNc2ncnc3sccc23)c1 | 0% | 0%[9.22 µM] | 21µM* | -3
COC(=O)[C@@]12OC[C@]34[C@H]([C@@H](O)[C@@H]1O)[C@@]1(C)C(=O)C(O[C@@H]5OC(CO)[C@@H](O)[C@@H](O)[C@@H]5O)=C[C@@H](C)[C@@H]1C[C@H]3OC(=O)[C@H](OC(=O)/C=C(\C)C(C)(C)OC(C)=O)[C@@H]24 (some centres undefined) | -72% | -4% | 6.5µM* | -2
Cc1cc(=O)[nH]c2nnc(SCc3c(F)cccc3Cl)n12 | . | 0% | . | .
Cc1cccc(-n2cnc(C(=O)NC3CCCCCC3)c2)n1 | 10µM* | 4% | ? | -2
Cc1cccc(N2CCN(C(=O)COc3cccc4c3OC(C)(C)C4)CC2)c1C | -12% | 0% | 26µM* | -2
CC(=O)c1c(C)[nH]c(C(=O)OCC(=O)Nc2cccnc2Cl)c1C | -47% | 3% | ? | -1
SMILES | BRCA1 expr act | Nrf2 activator | ELG1 repair inh | IL2 activator
C/C(Cc1ccccc1)=N\NC(=O)c1cccnc1 | 0% | 3% | 3% | 2
O=C(Nc1ccc(C(F)(F)F)cc1)C1CCCN1S(=O)(=O)c1cccc2cccnc12 (centres undefined) | -59% | 4% | 21µM* | -1
CC(=O)N1c2ccc(S(=O)(=O)NCC3CCC(C(=O)NCCC(C)C)CC3)cc2CC1C (centres undefined) | . | 3% | . | .
O=c1ccc(-c2nc3ccccc3n2C(CCc2ccccc2)c2nc3ccccc3[nH]2)c[nH]1 (centres undefined) | . | . | . | -1
CNc1nc(-c2ccc3c(c2)CCN3C(=O)CC(C)(C)C)c(C)s1 | 11µM* | 10% | -24% | 1
Cc1ccc(S(=O)(=O)N2CCN(CC(=O)Nc3ccccc3C(=O)NC3CC3)CC2)cc1 | -17% | 0% | -13% | 0
CN(C)c1ccc(/C=C(\C#N)C(=O)Nc2nc3c(s2)CCN(Cc2ccccc2)C3)cc1 | -22% | 3% | -11% | 59*
CC(C)(C)NCC(=O)N/N=C/c1ccc(OCc2ccccc2)cc1 | 10µM* | 9% | ? | 0
Nc1ccc2oc3ccccc3c2c1 | 3.2µM* | 16% | ? | -1
O=C(O)c1cc(N/N=C/c2ccc(-c3ccccc3)cc2)ccc1Cl | ? | 2% | ? | 2
COc1ccc(C(=O)Nc2ccccc2)cc1S(=O)(=O)Nc1ccc(Br)cc1 | . | -1% | . | .
Cc1cc2cc(NC(=O)c3ccco3)ccc2[nH]1 | ? | 0% | ? | 0
COc1ccc(N2CCN(C(=O)c3cnn(-c4ccc(OC)cc4)c3C3CCN(C(=O)OC(C)(C)C)CC3)CC2)cc1 | . | 0% | . | .
CC(=O)c1cccc(NC(=O)C2CCCN(S(=O)(=O)c3cccc4cccnc34)C2)c1 (centres undefined) | 5% | 2% | 16µM* | -3
Cc1ccc(S(=O)(=O)Cc2cc(F)c([N+](=O)[O-])cc2[N+](=O)[O-])cc1 | -93% | -2% | 16µM* | -5
CCOC(=O)c1c(-c2ccc(Br)cc2)csc1NC(=O)c1ccc(C(C)(C)C)cc1 | . | 0% | . | .
Cc1oc(-c2ccc(-c3ccccc3)cc2)nc1CN1CCN(CC(=O)N(C)C)CC1 | 8.9µM* | 8% | ? | 0
CCCc1cc(-c2[nH]ncc2-c2ccc3c(c2)OCCCO3)c(O)cc1O | -51% | -1% | 21µM* | -1
O=C(NCCc1ccccc1Cl)c1ccc(Cn2c(=O)c3cccn3c3cccnc32)cc1 | . | 0% | . | .
CC[n+]1c(/C=C/C=C/N(C(C)=O)c2ccccc2)sc2cc(OC)ccc21 | -84% | 10% | -10% | 55*
CCc1ccc(CNC(=O)CCCn2c(=O)c3cccn3c3cccnc32)cc1 | -19% | 0% | 2% | -5
Cc1ccc(NCc2nc3ccccc3n2C)cc1C | 7.9µM* | 5% | ? | 0
c1ccc(C2=Nn3c(nnc3-c3ccncc3)SC2)cc1 | -5% | 1% | 8.2µM* | 0
Cc1c(NC(=O)c2cccc(-c3cc4ccccc4oc3=O)c2)cccc1-c1nc2ncccc2o1 | 32% | 0% | 13µM* | 1
O=C(CCl)N1N=C(c2cccs2)CC1c1ccco1 (centres undefined) | -70% | 14% | 23µM* | -1
Nn1c(SCc2ccccc2F)nnc1-c1cccnc1 | 8.9µM* | 1% | ? | 4
CC[C@]12c3[nH]c4ccc(Cl)cc4c3CCN1C(=O)[C@@H](CC(=O)NCCc1ccccn1)C[C@@H]2C(=O)N1CCN(C(=O)C2CC2)CC1 | 8% | 3% | 3% | -1

From PubChem
